Test results reported in PubChem BioAssay (NCI).
About 79,000 compounds went through this panel and 15% of them were active in at least one assay; those are over-represented in the sample as a whole. Active and inactive are the calls of the source. No stated cut-off is given here; in the data, active means growth inhibition above about 70%; inactive means the rest.

Columns and labels:
[1] = NCI Yeast Anticancer Drug Screen. Data for the rad52 strain (AID 147);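 further: 0% = growth of vehicle-treated control cultures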; settings: S. cerevisiae rad52 mutant growth inhibition, active compounds read high
In short: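 Screen used a yeast mutant impaired in DNA repair. After compound exposure, growth was measured. Values reflect inhibition compared with vehicle-treated cells.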

[2] = NCI Yeast Anticancer Drug Screen. Data for the wt1 strain (AID 149);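 further: 0% = growth of vehicle-treated wt1 cultures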; settings: S. cerevisiae wt1 strain (SPY 50644) growth inhibition, active compounds read high
In short: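 Each compound is tested on wt1 yeast and the loss of growth versus vehicle gives the inhibition value.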

[3] = NCI Yeast Anticancer Drug Screen. Data for the rad50EPP+ strain (AID 151);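 further: 0% = growth of vehicle-treated control cultures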; settings: S. cerevisiae rad50 mutant strain, active compounds read high
In short: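 Exposing the rad50EPP+ strain to each compound, growth was compared with vehicle-only cultures to give inhibition.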

[4] = NCI Yeast Anticancer Drug Screen. Data for the mgt1 strain (AID 153); settings: S. cerevisiae mgt1 mutant growth inhibition, active compounds read high
In short: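 Genetically defined yeast (mgt1) treated with compound; inhibition of growth expressed against vehicle-treated controls.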

[5] = NCI Yeast Anticancer Drug Screen. Data for the rad50 strain (AID 155);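 further: 0% = growth of vehicle-only cultures of the same strain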; settings: S. cerevisiae rad50 strain growth inhibition, active compounds read high
In short: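 Vehicle-treated cultures provide the reference for the growth inhibition reported for compound-exposed, repair-deficient yeast.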

[6] = NCI Yeast Anticancer Drug Screen. Data for the mec2-1 strain (AID 157); settings: S. cerevisiae mec2-1 strain, active compounds read high
In short: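 Readout is yeast growth inhibition, normalised to vehicle-treated controls, in the mec2-1 strain exposed to compound.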

[7] = NCI Yeast Anticancer Drug Screen. Data for the sgs1 mgt1 strain (AID 161);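 further: 0% = growth of cultures given vehicle only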; settings: S. cerevisiae sgs1 mgt1 strain, active compounds read high
In short: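 Compounds are added to genetically altered yeast, and growth is compared with cultures given vehicle alone to give percent inhibition.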

[8] = NCI Yeast Anticancer Drug Screen. Data for the CLN2oe strain (AID 163);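 further: 0% = growth of vehicle-only control cultures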; settings: S. cerevisiae CLN2oe strain, active compounds read high
In short: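 Values reflect how much compound exposure reduced yeast growth, referenced to vehicle-exposed cells. Assay organism is a strain with a defined genetic change affecting cell-cycle control.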

[9] = NCI Yeast Anticancer Drug Screen. Data for the cln2 rad14 strain (AID 165);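 further: 0% = growth equal to vehicle treated cultures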; settings: S. cerevisiae cln2 rad14 strain, active compounds read high
In short: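 Relative to vehicle controls, growth inhibition of compound-treated cln2 rad14 yeast was recorded.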

[10] = NCI Yeast Anticancer Drug Screen. Data for the bub3 strain (AID 167); settings: S. cerevisiae bub3 mutant strain, active compounds read high
In short: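 Mutant yeast screening strain plus compound; vehicle-treated cultures serve as the 0% inhibition reference.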

[11] = NCI Yeast Anticancer Drug Screen. Data for the wt2 strain (AID 169); settings: S. cerevisiae wt2 strain growth inhibition, active compounds read high
In short: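 Values express reduction in yeast growth under compound treatment, referenced to vehicle-treated cells.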

[12] = NCI Yeast Anticancer Drug Screen. Data for the mlh1 strain (AID 171);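 further: 0% = growth of vehicle-treated control cultures of the same strain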; settings: S. cerevisiae mlh1 strain growth inhibition, active compounds read high
In short: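 Steps: expose the defined-mutant yeast strain to compound; expose a parallel culture to vehicle; measure growth; express compound effect as inhibition relative to the vehicle culture.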

[13] = NCI Yeast Anticancer Drug Screen. Data for the sgs1 strain (AID 173);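 further: 0% = growth of vehicle-only control cultures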; settings: S. cerevisiae sgs1 mutant, active compounds read high
In short: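 Treat defined-mutant yeast with compound; measure growth; calculate inhibition relative to vehicle-treated cells.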

[14] = NCI Yeast Anticancer Drug Screen. Data for the mlh1 rad18 strain (AID 175); settings: S. cerevisiae mlh1 rad18 strain growth inhibition, active compounds read high
In short: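 Test agents were incubated with a yeast strain of defined genotype (DNA damage repair defect). Inhibition of growth was derived by comparison with vehicle-exposed cultures.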

[15] = NCI Yeast Anticancer Drug Screen. Data for the rad18 strain (AID 177); settings: S. cerevisiae rad18 mutant growth inhibition, active compounds read high
In short: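 A genetically defined yeast mutant impaired in DNA damage repair was treated with test compounds, then its growth was measured against cultures receiving vehicle alone.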

[16] = at 5.0 µM (retest, dose inferred, filed as 0.5)
[17] = at 50.0 µM (retest, dose inferred, filed as 5.0)

Measured: growth inhibition

Oc1c2c(c(O)c3ccccc13)C1(N=N2)c2ccccc2Oc2ccccc21
active: [1]; at 3.7 µM 72% | [1]; at 11.0 µM 98% | [1]; at 33.0 µM 97% | [1]; at 100.0 µM 93% | [2]; at 11.0 µM 98% | [2]; at 33.0 µM 98% | [2]; at 100.0 µM 96% | [3]; at 11.0 µM 93% | [3]; at 33.0 µM 95% | [3]; at 100.0 µM 85% | [4]; at 11.0 µM 98% | [4]; at 33.0 µM 97% | [4]; at 100.0 µM 94% | [5]; at 3.7 µM 82% | [5]; at 11.0 µM 98% | [5]; at 33.0 µM 94% | [5]; [17] 98% | [5]; at 50.0 µM 98.5% | [5]; at 100.0 µM 90% | [6]; at 11.0 µM 98% | [6]; at 33.0 µM 97% | [6]; [17] 98% | [6]; at 50.0 µM 98.7% | [6]; at 100.0 µM 94% | [7]; [17] 98% | [7]; at 50.0 µM 98.6% | [8]; at 11.0 µM 98% | [8]; at 33.0 µM 95% | [8]; at 100.0 µM 88% | [9]; [17] 97% | [9]; at 50.0 µM 92.2% | [10]; at 11.0 µM 98% | [10]; at 33.0 µM 96% | [10]; [17] 97% | [10]; at 50.0 µM 99% | [10]; at 100.0 µM 93% | [11]; at 11.0 µM 98% | [11]; at 33.0 µM 97% | [11]; at 100.0 µM 94% | [12]; at 11.0 µM 98% | [12]; at 33.0 µM 97% | [12]; at 100.0 µM 94% | [13]; at 3.7 µM 81% | [13]; at 11.0 µM 98% | [13]; at 33.0 µM 98% | [13]; at 100.0 µM 95% | [14]; [17] 98% | [14]; at 50.0 µM 98% | [15]; at 3.7 µM 74% | [15]; at 11.0 µM 98% | [15]; at 33.0 µM 96% | [15]; at 100.0 µM 92%
inactive: [1]; at 1.2 µM 20% | [2]; at 1.2 µM 2% | [2]; at 3.7 µM 34% | [3]; at 1.2 µM 8% | [3]; at 3.7 µM 54% | [4]; at 1.2 µM 10% | [4]; at 3.7 µM 47% | [5]; at 1.2 µM 17% | [5]; [16] 46% | [6]; at 1.2 µM 10% | [6]; at 3.7 µM 44% | [6]; [16] 31% | [7]; [16] 57% | [8]; at 1.2 µM 15% | [8]; at 3.7 µM 39% | [9]; [16] 19% | [10]; at 1.2 µM 8% | [10]; at 3.7 µM 62% | [10]; [16] 21% | [11]; at 1.2 µM 4% | [11]; at 3.7 µM 49% | [12]; at 1.2 µM 13% | [12]; at 3.7 µM 43% | [13]; at 1.2 µM 14% | [14]; [16] 42% | [15]; at 1.2 µM 18%

Cc1ccccc1NC(=O)c1c(C)oc2c1C(=O)c1ccccc1C2=O
active: [3]; at 100.0 µM 82% | [4]; at 100.0 µM 93% | [5]; at 50.0 µM 82.2% | [5]; at 100.0 µM 86% | [6]; [17] 71% | [6]; at 100.0 µM 92% | [7]; at 50.0 µM 71% | [8]; at 100.0 µM 87% | [10]; [17] 94% | [10]; at 100.0 µM 85% | [11]; at 100.0 µM 87% | [12]; at 100.0 µM 85% | [13]; at 100.0 µM 83% | [14]; [17] 76% | [14]; at 50.0 µM 77%
inactive: [1]; at 1.2 µM -7% | [1]; at 3.7 µM -6% | [1]; at 11.0 µM 3% | [1]; at 33.0 µM 17% | [1]; at 100.0 µM 69% | [2]; at 1.2 µM -28% | [2]; at 3.7 µM -23% | [2]; at 11.0 µM -23% | [2]; at 33.0 µM -5% | [2]; at 100.0 µM 60% | [3]; at 1.2 µM -8% | [3]; at 3.7 µM -17% | [3]; at 11.0 µM 7% | [3]; at 33.0 µM 42% | [4]; at 1.2 µM -40% | [4]; at 3.7 µM -35% | [4]; at 11.0 µM -21% | [4]; at 33.0 µM 57% | [5]; at 1.2 µM -13% | [5]; at 3.7 µM -12% | [5]; [16] 6% | [5]; at 11.0 µM -1% | [5]; at 33.0 µM 7% | [5]; [17] 33% | [6]; at 1.2 µM -28% | [6]; at 3.7 µM -31% | [6]; [16] -10% | [6]; at 11.0 µM -24% | [6]; at 33.0 µM 19% | [6]; at 50.0 µM 50.5% | [7]; [16] -10% | [7]; [17] 3% | [8]; at 1.2 µM -13% | [8]; at 3.7 µM 19% | [8]; at 11.0 µM 9% | [8]; at 33.0 µM 39% | [9]; [16] 1% | [9]; [17] 51% | [9]; at 50.0 µM 53.1% | [10]; at 1.2 µM -57% | [10]; at 3.7 µM -36% | [10]; [16] 17% | [10]; at 11.0 µM -23% | [10]; at 33.0 µM 25% | [10]; at 50.0 µM 69.2% | [11]; at 1.2 µM -6% | [11]; at 3.7 µM -7% | [11]; at 11.0 µM 14% | [11]; at 33.0 µM 30% | [12]; at 1.2 µM -2% | [12]; at 3.7 µM -8% | [12]; at 11.0 µM -12% | [12]; at 33.0 µM -5% | [13]; at 1.2 µM -15% | [13]; at 3.7 µM -15% | [13]; at 11.0 µM -2% | [13]; at 33.0 µM 24% | [14]; [16] -2% | [15]; at 1.2 µM -23% | [15]; at 3.7 µM -24% | [15]; at 11.0 µM -17% | [15]; at 33.0 µM -8% | [15]; at 100.0 µM 55%
